The source of these data is PubChem BioAssay (NCATS).

Each structure is given as a SMILES string. Where “and” joins values, the source holds several entries; their conditions need not be identical. Equal entries are not always repeated. Results filed as inconclusive are left out. Calls of active or inactive are those of the source. Calls follow the shape of the full dose curve.

One experiment in a line: qHTS Assay for Lipid Storage Modulators (AID 1519). As to activity change, negative = inhibition: % is scaled to controls: 0 for no effect and ±100 for the full control effect. The settings on record: Drosophila S3 cells, BODIPY lipid droplet/cell ratio, laser cytometry; at 25.7 µM (top of the series); cells loaded with oleic acid. The method in brief: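 Cells seeded at 5,000 per well were treated with compounds over a concentration series and loaded with oleic acid (400 uM, as added). Lipid droplet fluorescence (488 nm excitation, 500-530 nm channel) was read by laser-scanning cytometry and normalized to 20 uM Triacsin C.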
Regarding `CN[C@H]1[C@@H](O[C@@H]2[C@H](O[C@@H]3[C@@H](O)[C@@H](O)[C@@H](N=C(N)N)[C@@H](O)[C@@H]3N=C(N)N)O[C@H](C)[C@@]2(O)C=O)O[C@@H](CO)[C@@H](O)[C@H]1O`, the activity change, negative = inhibition is -5.41% (inactive).

Take `NCC1CCC(C(=O)O)CC1` (configuration not stated): the activity change, negative = inhibition was -1.26% (inactive).

As for `CCC(=C(CC)c1ccc(O)cc1)c1ccc(O)cc1`, the activity change, negative = inhibition is -5.29% (inactive).

For the molecule `CN(C)CCN(Cc1ccc(Cl)cc1)c1ccccn1`, the activity change, negative = inhibition is -3.62% (inactive).

`Cc1cc2nc3c(=O)[nH]c(=O)nc-3n(CC(O)C(O)C(O)CO)c2cc1C` (configuration not stated): the activity change, negative = inhibition was 0.295% (inactive).

On to `C=C1c2cccc(O)c2C(O)=C2C(=O)[C@@]3(O)C(O)=C(C(N)=O)C(=O)[C@@H](N(C)C)[C@@H]3[C@@H](O)[C@H]12`, for which the activity change, negative = inhibition was 1.55% (inactive).

Take `NS(=O)(=O)c1cc(Cl)c(Cl)c(S(N)(=O)=O)c1`: the activity change, negative = inhibition is -3.46% (inactive).

The experiment is the same for the next values; noted with them: Drosophila S3 cells, BODIPY lipid droplet/cell ratio, laser cytometry; at 57.5 µM (top of the series); cells loaded with oleic acid.
As for `CCNC(=O)[C@H]1O[C@@H](n2cnc3c(N)nc(NCCc4ccc(CCC(=O)O)cc4)nc32)[C@H](O)[C@H]1O`, the activity change, negative = inhibition was -1.93% (inactive).

For `CS(=O)(=O)c1ccc(C2=C(c3ccccc3)C(=O)OC2)cc1`, the activity change, negative = inhibition is 14.5% (inactive).

As for `NCC1CCC(C(=O)O)CC1` (configuration not stated), the activity change, negative = inhibition is 6.78% (inactive).

Turning to `OC(c1cc(C(F)(F)F)nc2c(C(F)(F)F)cccc12)C1CCCCN1` (configuration not stated), the activity change, negative = inhibition is 2.49% (inactive).

On to `Nc1ccn([C@@H]2O[C@H](CO)[C@@H](O)[C@H]2O)c(=O)n1`, for which the activity change, negative = inhibition is -3.18% (inactive).

Turning to `Cc1cc2nc3c(=O)[nH]c(=O)nc-3n(CC(O)C(O)C(O)CO)c2cc1C` (configuration not stated), the activity change, negative = inhibition is 10.9% (inactive) and -20.1% (inactive).

On to `COc1ccc2ccc(=O)oc2c1CC=C(C)C`, for which the activity change, negative = inhibition is 9.52% (inactive).

Take `CCC(c1ccc(O)cc1)C(CC)c1ccc(O)cc1` (configuration not stated): the activity change, negative = inhibition is 9.03% (inactive).

With `CC(NCCc1ccc(O)cc1)C(O)c1ccc(O)cc1` (configuration not stated), the activity change, negative = inhibition was 2.67% (inactive).

Turning to `CC1(C)OC2CC3C4CC(F)C5=CC(=O)C=CC5(C)C4C(O)CC3(C)[C@]2(C(=O)CO)O1` (some centres not stated), the activity change, negative = inhibition is 6.59% (inactive).

The experiment is the same for the next values; noted with them: Drosophila S3 cells, BODIPY lipid droplet/cell ratio, laser cytometry; measured here: cell count channel max response; cells loaded with oleic acid.
Turning to `CCNC(=O)[C@H]1O[C@@H](n2cnc3c(N)nc(NCCc4ccc(CCC(=O)O)cc4)nc32)[C@H](O)[C@H]1O`, the max response was -4.53%.

For the molecule `CS(=O)(=O)c1ccc(C2=C(c3ccccc3)C(=O)OC2)cc1`, the max response is 15.3%.

Take `CN[C@H]1[C@@H](O[C@@H]2[C@H](O[C@@H]3[C@@H](O)[C@@H](O)[C@@H](N=C(N)N)[C@@H](O)[C@@H]3N=C(N)N)O[C@H](C)[C@@]2(O)C=O)O[C@@H](CO)[C@@H](O)[C@H]1O`: the max response came out at 12.5%.

For `NCC1CCC(C(=O)O)CC1` (configuration not stated), the max response was -0.272% and 28.1%.

On to `OC(c1cc(C(F)(F)F)nc2c(C(F)(F)F)cccc12)C1CCCCN1` (configuration not stated), for which the max response is 6.15%.

Consider `CCC(=C(CC)c1ccc(O)cc1)c1ccc(O)cc1`, for which the max response is -17.8%.

Regarding `CN(C)CCN(Cc1ccc(Cl)cc1)c1ccccn1`, the max response was -9.2%.

With `Nc1ccn([C@@H]2O[C@H](CO)[C@@H](O)[C@H]2O)c(=O)n1`, the max response is -16.3%.

On to `Cc1cc2nc3c(=O)[nH]c(=O)nc-3n(CC(O)C(O)C(O)CO)c2cc1C` (configuration not stated), for which the max response was 2.32% and -7.87% and -11.2%.

Take `COc1ccc2ccc(=O)oc2c1CC=C(C)C`: the max response was determined as 4.48%.

Turning to `CCC(c1ccc(O)cc1)C(CC)c1ccc(O)cc1` (configuration not stated), the max response was 10.5%.

As for `CC(NCCc1ccc(O)cc1)C(O)c1ccc(O)cc1` (configuration not stated), the max response is 13.6%.

As for `C=C1c2cccc(O)c2C(O)=C2C(=O)[C@@]3(O)C(O)=C(C(N)=O)C(=O)[C@@H](N(C)C)[C@@H]3[C@@H](O)[C@H]12`, the max response was -8.47%.

Turning to `NS(=O)(=O)c1cc(Cl)c(Cl)c(S(N)(=O)=O)c1`, the max response is -9.93%.

With `CC1(C)OC2CC3C4CC(F)C5=CC(=O)C=CC5(C)C4C(O)CC3(C)[C@]2(C(=O)CO)O1` (some centres not stated), the max response is 10.6%.

Still in this experiment, the particulars now being: Drosophila S3 cells, BODIPY lipid droplet/cell ratio, laser cytometry; measured here: lipid channel max response; cells loaded with oleic acid.
Turning to `CCNC(=O)[C@H]1O[C@@H](n2cnc3c(N)nc(NCCc4ccc(CCC(=O)O)cc4)nc32)[C@H](O)[C@H]1O`, the max response is -7.25%.

In the case of `CS(=O)(=O)c1ccc(C2=C(c3ccccc3)C(=O)OC2)cc1`, the max response stood at 35.2%.

In the case of `CN[C@H]1[C@@H](O[C@@H]2[C@H](O[C@@H]3[C@@H](O)[C@@H](O)[C@@H](N=C(N)N)[C@@H](O)[C@@H]3N=C(N)N)O[C@H](C)[C@@]2(O)C=O)O[C@@H](CO)[C@@H](O)[C@H]1O`, the max response came out at 7.05%.

On to `NCC1CCC(C(=O)O)CC1` (configuration not stated), for which the max response is -2.41% and 39.3%.

`OC(c1cc(C(F)(F)F)nc2c(C(F)(F)F)cccc12)C1CCCCN1` (configuration not stated): the max response amounted to 10.3%.

With `CCC(=C(CC)c1ccc(O)cc1)c1ccc(O)cc1`, the max response is -23.1%.

On to `CN(C)CCN(Cc1ccc(Cl)cc1)c1ccccn1`, for which the max response was -15.8%.

Consider `Nc1ccn([C@@H]2O[C@H](CO)[C@@H](O)[C@H]2O)c(=O)n1`, for which the max response was -19.1%.

On to `Cc1cc2nc3c(=O)[nH]c(=O)nc-3n(CC(O)C(O)C(O)CO)c2cc1C` (configuration not stated), for which the max response was 0.677% and 3.75% and -34%.

Turning to `COc1ccc2ccc(=O)oc2c1CC=C(C)C`, the max response worked out at 16.7%.

Consider `CCC(c1ccc(O)cc1)C(CC)c1ccc(O)cc1` (configuration not stated), for which the max response worked out at 25.1%.

In the case of `CC(NCCc1ccc(O)cc1)C(O)c1ccc(O)cc1` (configuration not stated), the max response came out at 20%.

For the molecule `C=C1c2cccc(O)c2C(O)=C2C(=O)[C@@]3(O)C(O)=C(C(N)=O)C(=O)[C@@H](N(C)C)[C@@H]3[C@@H](O)[C@H]12`, the max response is -6.76%.

`NS(=O)(=O)c1cc(Cl)c(Cl)c(S(N)(=O)=O)c1`: the max response is -12.7%.

Consider `CC1(C)OC2CC3C4CC(F)C5=CC(=O)C=CC5(C)C4C(O)CC3(C)[C@]2(C(=O)CO)O1` (some centres not stated), for which the max response came to 23.9%.
